Bioassay records as filed in PubChem BioAssay.
Compounds with a hit are over-represented: about 6.8% of the library has one in this group of screens.
C diff HTS = blocks growth of Clostridium difficile. Clostridium difficile clinical isolate growth, OD600, 24 h; hits give low values. hit rate 0.25% among 86,000. growth activity, negative = inhibition, % at 16 µg/mL (by protocol);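 active = mean growth activity at or below -80% and every replicate also at or below -80%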;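 note: 0% = DMSO wells and -100% = levofloxacin 16 µg/mL wells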
T cruzi growth = T. cruzi proliferation inhibition | T. cruzi beta-gal in NIH3T3, GalScreen luminescence, 90 h | inhibition, % at 8.34 µM | hit rate 5.9% among 77,000;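 active = mean inhibition above about 93%, with at least 55% of replicates each passing it, limit read from the data, passing the limit was not always enough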
Pf Dd2 inh = inhibitors of Plasmodium falciparum Dd2 growth; P. falciparum Dd2 growth, SYBR Green, 72 h; hits give low values; activity change, % at 10 µM; hit rate 2.3% among 94,000; in the data active = activity change below about -80%
Starred values were filed as active, the others as inactive; / = not tested or not shown; ! = not active in a repeat.

SMILES	C diff HTS	T cruzi growth	Pf Dd2 inh
O=C(c1ccncc1)N1CC[C@@H]2[C@@H](CO)Nc3ccc(-c4ccccc4)cc3[C@@H]21	-2.7	69.1	20.8
Cc1cc(C(=O)Nc2cccc3c2O[C@H](CN(C)CC2CC2)[C@@H](C)CN([C@@H](C)CO)C3=O)n(C)n1	-1.9	3.3	14.8
COc1cccc(NC(=O)N(C)C[C@H]2Oc3cc(C#Cc4ccccc4)ccc3S(=O)(=O)N([C@@H](C)CO)C[C@@H]2C)c1	50.6	120.7*	-82.3*
O=C(OC[C@@H]1[C@H]2c3ccccc3OC1(CO)N=C1SCc3ccccc3CN12)c1ccccc1	2.9	/	/
O=C(C1CCOCC1)N1CC[C@@H]2[C@H]1c1cc(-c3cccc(F)c3)ccc1N[C@@H]2CO	-16.7	49.2	4.8
C[C@H](CO)N1C[C@H](C)[C@@H](CN(C)S(=O)(=O)c2ccc(Cl)cc2)Oc2ccc(NC(=O)CCCCCC(=O)Nc3ccccc3N)cc2C1=O	-6.5	/	-86.5*
C[C@@H]1CN([C@H](C)CO)C(=O)c2cccc(NC(=O)Nc3cccc4ccccc34)c2O[C@H]1CN(C)C(=O)Nc1ccc(C(F)(F)F)cc1	63.0	42.2	-42.6
C[C@@H]1CN([C@@H](C)CO)C(=O)Cc2cc(NC(=O)Nc3ccccc3)ccc2O[C@H]1CN(C)Cc1ccc(-c2ccccc2)cc1	46.6	60.1	-88.0*
C[C@@H]1CN([C@H](C)CO)C(=O)c2ccccc2-c2ccccc2CO[C@H]1CN(C)S(=O)(=O)c1ccc(F)cc1	/	-11.4	52.8
COc1ccc2c3c([nH]c2c1)[C@H](CO)N(C(=O)NC(C)C)CC31CCN(C(=O)c2ccncc2)CC1	/	/	32.6
COc1ccc(NC(=O)Nc2ccc3c(c2)C(=O)N([C@H](C)CO)C[C@H](C)[C@@H](CN(C)Cc2ccc4c(c2)OCO4)OCCCC[C@@H](C)O3)cc1	8.8	53.5	-65.2
Cc1noc(C)c1S(=O)(=O)Nc1ccc2c(c1)C(=O)N([C@@H](C)CO)C[C@@H](C)[C@H](CN(C)Cc1ccc(C(F)(F)F)cc1)OCCCC[C@H](C)O2	-13.0	90.5	-52.6
C[C@H](CO)N1C[C@H](C)[C@@H](CN(C)Cc2ccc(C(F)(F)F)cc2)Oc2c(NS(=O)(=O)c3cccs3)cccc2C1=O	0.5	21.0	-26.7
O=C(Nc1ccc(C(F)(F)F)cc1)N1C[C@@H]2N[C@H](C1)C2c1ccc(/C=C/c2ccccc2)cc1 (stereo partly drawn)	-99.9*	/	-90.3*!
C[C@H]1CN([C@@H](C)CO)C(=O)c2c(c3ccccc3n2C)-c2ccccc2CO[C@H]1CN(C)S(=O)(=O)c1ccccc1	/	64.8	-84.2*
CCCC(=O)Nc1ccc2c(c1)OC[C@H](C)N(Cc1cccc(F)c1)C[C@H](C)[C@H](OC)CN(C)C2=O	/	48.3	-52.9
C[C@@H]1CN([C@@H](C)CO)S(=O)(=O)c2ccc(C#CC3CCCC3)cc2O[C@@H]1CN(C)C(=O)Nc1cc(F)ccc1F	/	/	-30.7
COc1cccc(S(=O)(=O)N(C)C[C@H]2Oc3ncc(-c4cccc(C(=O)N(C)C)c4)cc3C(=O)N([C@H](C)CO)C[C@@H]2C)c1	-7.3	14.4	-83.7*
C[C@@H]1CCCCO[C@@H](CN(C)S(C)(=O)=O)[C@@H](C)CN([C@H](C)CO)C(=O)c2cc(NC(=O)Cc3ccccc3)ccc2O1	/	13.3	-1.4
COc1cccc(NC(=O)N2[C@@H](CO)[C@@H](c3ccccc3)[C@@H]2CNC(C)C)c1	12.6	74.5	-89.3*
Cc1noc(C)c1S(=O)(=O)Nc1ccc2c(c1)C(=O)N([C@H](C)CO)C[C@@H](C)[C@@H](CN(C)C(=O)NC1CCCCC1)OCCCC[C@@H](C)O2	0.3	-55.1	-83.9*
C[C@H](O)C#Cc1ccc([C@@H]2[C@H]3CN(C(=O)c4ccncc4)CCCCN3[C@H]2CO)cc1	-7.5	93.0	18.9
Cc1noc(C)c1S(=O)(=O)Nc1ccc2c(c1)C(=O)N([C@@H](C)CO)C[C@@H](C)[C@H](CN(C)C(=O)Nc1ccc(F)cc1)OCCCC[C@H](C)O2	7.7	-13.0	-52.1
COc1ccc(S(=O)(=O)Nc2ccc3c(c2)C(=O)N([C@H](C)CO)C[C@H](C)[C@@H](CN(C)C(=O)Nc2cccc4ccccc24)OCCCC[C@@H](C)O3)cc1	/	39.9	-57.5
Cc1noc(C)c1S(=O)(=O)N(C)C[C@@H]1OCCCC[C@@H](C)Oc2ccc(NC(=O)Nc3cccc4ccccc34)cc2C(=O)N([C@H](C)CO)C[C@@H]1C	-6.2	59.2	-51.2
SMILES	C diff HTS	T cruzi growth	Pf Dd2 inh
C[C@H](CO)N1C[C@H](C)[C@@H](CN(C)S(=O)(=O)c2ccc(Cl)cc2)OCc2ccccc2-c2c(n(C)c3ccccc23)C1=O	/	80.6	-85.2*
O=C(NCc1ccccn1)[C@@H]1[C@@H](CO)[C@@H]2Cn3c(cccc3=O)[C@H]1N2CC1CCCC1	-2.8	/	39.0
C/C=C/c1ccc2c(c1)O[C@H](CN(C)C(=O)C1CC1)[C@@H](C)CN([C@@H](C)CO)S2(=O)=O	-10.9	-84.2	-4.2
CCCNC(=O)N1CC2(CCN(Cc3cccc(OC)c3)CC2)c2c(n(C)c3cc(OC)ccc23)[C@@H]1CO	-3.3	/	-88.7*
CCCNC(=O)N1C[C@@H](C)[C@@H](OC)CN(C)C(=O)c2cc(NC(=O)CC)ccc2OC[C@H]1C	/	28.6	6.2
COc1ccc(S(=O)(=O)N(C)C[C@@H]2Oc3cc(C#CC4CCCC4)ccc3S(=O)(=O)N([C@H](C)CO)C[C@H]2C)cc1	3.0	13.2	-49.3
CCCC#Cc1cnc2c(c1)C(=O)N([C@@H](C)CO)C[C@@H](C)[C@H](CN(C)C(=O)c1cccc(F)c1)O2	2.5	12.5	-31.1
COc1ccccc1CN1C[C@@H]2N[C@H](C1)C2c1ccc(-c2ccccc2)cc1 (stereo partly drawn)	31.5	/	-67.7
CS(=O)(=O)N1CCCCN2[C@H](CO)[C@H](c3ccc(C4=CCCC4)cc3)[C@@H]2C1	-3.2	51.0	23.5
C[C@H](CO)N1C[C@H](C)[C@H](CN(C)S(=O)(=O)c2ccc(F)cc2)OCc2ccccc2-c2ccccc2C1=O	/	17.3	-45.1
COc1ccc2c3c([nH]c2c1)[C@@H](CO)N(C)CC31CN(C(=O)c2ccccn2)C1	0.8	/	5.5
CCCNC[C@H]1[C@@H](c2ccc(C3=CCCCC3)cc2)[C@@H](CO)N1C(=O)C1CCC1	6.6	/	-83.3*
C[C@@H]1CN([C@@H](C)CO)C(=O)c2cccc(NC(=O)CCCCCC(=O)Nc3ccccc3N)c2O[C@@H]1CN(C)S(=O)(=O)c1ccc(F)cc1	-4.7	/	-92.3*
C[C@H](CO)N1C[C@H](C)[C@H](CN(C)Cc2ccc(-c3ccccc3)cc2)OCc2ccccc2-c2ccccc2C1=O	7.8	/	-86.9*
COc1ccc(S(=O)(=O)Nc2ccc3c(c2)C(=O)N([C@@H](C)CO)C[C@H](C)[C@@H](CN(C)S(=O)(=O)c2ccc(Cl)cc2)OCCCC[C@H](C)O3)cc1	-6.7	85.2	-79.9
